# Screens: PubChem BioAssay, several laboratories
# Gli-Sufu antag = antagonists of Gli-Sufu signaling; 0.74% of 340,000 active; Sufu-KO-LIGHT fibroblasts, Gli luciferase reporter luminescence; AID 588413; inhibition, % at 5 µM;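 active = inhibition above about 55%, limit read from the data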;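 also: 0% = DMSO-treated cells and 100% = wells with medium but no cells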
# CSC inhib = cancer stem cell inhibition. cancer stem cell-like cells viability, luminescence. inhibition, % at 7.5 µM. 1.1% of 300,000 active. AID 2717; in the data active = inhibition above about 75%; tested in HMLE shEcad cells
# Shn3 3UTR inh = inhibitors of Schnurri-3 3'UTR reporter in osteoblasts | Clone20 osteoblast Shn3 3'UTR firefly luciferase, 24 h | inhibition, % at 12.5 µM | 0.52% of 360,000 active;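 active = mean inhibition of at least 75% with every replicate also reaching 75%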;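 also: 0% = median of neutral control wells and 100% = pilot-screen positive control compound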
# Beta apoptosis = beta cell apoptosis inhibition; AID 435005; 0.8% of 300,000 active; protection from apoptosis, % (test concentration not listed); INS-1E cytokine-induced death, ATP luminescence, 48 h; percent of positive-control rescue, neutral wells zero;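 active = Every replicate reaches about 75%, or at least half do and their mean reaches it too, limit read from the data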;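 also: 0% = cytokine-treated negative control wells and 100% = positive control rescue; higher means more ATP so stronger rescue from cytokine killing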
# PAX8 inh HTS = inhibitors of PAX8 transcriptional activity in RMG-I cells. 1.2% of 360,000 active. RMG-I TPO-luciferase reporter, SteadyGlo, 24 h. inhibition, % at 12.6 µM;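 active = mean replicate inhibition at least 60% with every replicate also reaching 60%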;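 also: luciferase light reporting Pax8 driven TPO promoter activity; plate controls were median of neutral control wells for no effect and mitoxantrone controls for full effect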
# Mdm2-MdmX inh = inhibitors of human Mdm2/MdmX interaction. SaOS-2 split-luciferase Mdm2/MdmX complementation, luminescence. inhibition, % at 8 µM. 3% of 330,000 active. AID 485346;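 active = inhibition of at least 50% at 8 µM in the primary screen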
# Target sequence (O15151 whole entry, looked up): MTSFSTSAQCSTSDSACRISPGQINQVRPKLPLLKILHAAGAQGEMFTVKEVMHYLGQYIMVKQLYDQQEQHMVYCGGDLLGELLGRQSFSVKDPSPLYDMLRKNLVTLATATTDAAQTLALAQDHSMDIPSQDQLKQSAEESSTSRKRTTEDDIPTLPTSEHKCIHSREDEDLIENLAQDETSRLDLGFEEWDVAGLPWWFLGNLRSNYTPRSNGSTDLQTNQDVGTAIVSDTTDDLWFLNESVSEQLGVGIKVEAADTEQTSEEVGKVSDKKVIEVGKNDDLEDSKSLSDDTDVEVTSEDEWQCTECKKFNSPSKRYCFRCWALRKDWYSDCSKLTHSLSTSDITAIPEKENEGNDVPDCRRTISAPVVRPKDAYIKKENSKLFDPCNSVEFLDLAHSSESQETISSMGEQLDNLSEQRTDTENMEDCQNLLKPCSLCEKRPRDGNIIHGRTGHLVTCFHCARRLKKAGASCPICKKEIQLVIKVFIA
# Target sequence (Q00987 whole entry, looked up): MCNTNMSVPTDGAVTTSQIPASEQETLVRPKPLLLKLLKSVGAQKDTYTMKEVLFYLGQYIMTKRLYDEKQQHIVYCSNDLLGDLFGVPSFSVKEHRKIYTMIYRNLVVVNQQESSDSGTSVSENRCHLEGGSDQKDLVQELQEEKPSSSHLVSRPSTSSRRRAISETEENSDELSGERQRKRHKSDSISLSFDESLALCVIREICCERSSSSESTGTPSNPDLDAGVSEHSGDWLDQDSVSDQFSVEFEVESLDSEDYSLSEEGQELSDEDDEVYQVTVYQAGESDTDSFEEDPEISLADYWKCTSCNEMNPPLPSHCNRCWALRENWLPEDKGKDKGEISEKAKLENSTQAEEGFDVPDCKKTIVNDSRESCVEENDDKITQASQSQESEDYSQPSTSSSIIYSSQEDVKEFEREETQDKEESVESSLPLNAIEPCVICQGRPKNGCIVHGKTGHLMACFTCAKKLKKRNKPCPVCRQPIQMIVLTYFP
# Mdm2 MdmX conf = confirmation of human Mdm2/MdmX interaction inhibitors; shares compounds with Mdm2-MdmX inh; Mdm2-MdmX binding, luminescent assay; inhibition, % at 8 µM; 55% of 10,000 active; AID 489028; in the data active = inhibition above about 40%
# FLuc counter = counter-screen for Mdm2/MdmX inhibitors: full-length luciferase; shares compounds with Mdm2-MdmX inh; inhibition, % at 8 µM; AID 504607; SaOS-2 full-length luciferase counterscreen, luminescence; 77% of 6,200 active;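 active = mean inhibition at 8 µM reaching about 37%, which flags the compound as non-specific, limit read from the data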;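 also: p53-null SaOS-2 cells with luciferase driven by a doxycycline-inducible promoter; compound on cells about two nights before reading with doxycycline added after day one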
# Numbers without * were called inactive; u = inconclusive; x = no result shown. A selection: hits, their analogues and other compounds. The true share with any hit is near 4%.
SMILES,Gli-Sufu antag,CSC inhib,Shn3 3UTR inh,Beta apoptosis,PAX8 inh HTS,Mdm2-MdmX inh,Mdm2 MdmX conf,others
O=c1c2ccccc2nc(COc2ccccc2)n1/N=C/c1ccc(O)cc1O,0.1,67.1,61.9,87.3*,33.3,66.5*,57.6*,FLuc counter=31.0
C[C@@H]1CN([C@@H](C)CO)C(=O)c2cc(NS(=O)(=O)c3ccc(Cl)cc3)ccc2O[C@@H](C)CCCCO[C@@H]1CN(C)Cc1ccc(C(F)(F)F)cc1,x,x,x,x,-16.1,x,x,
O=C1CN(c2nc(-c3ccccc3)c3cc(Cl)ccc3n2)c2ccccc2N1,x,-28.8,26.1,42.1,x,67.8*,0.9,
CCOC(=O)c1sc(=S)n(C)c1NC(=O)c1ccc(C(C)(C)C)cc1,12.6,36.6,-8.0,7.5,18.9,61.0*,30.8,
N/C(Cc1ccc([N+](=O)[O-])cc1)=N\OC(=O)c1ccccc1Br,2.1,2.2,-22.3,3.3,-0.9,60.5*,29.9,
COc1ccc(C2c3cc4c(cc3OC(NNC(N)=O)C2C)OCO4)cc1 (stereo not drawn),-12.1,x,2.9,x,x,x,x,
c1ccc(Nc2ccccc2Nc2ccccn2)nc1,0.9,x,12.0,-2.5,x,-6.4,x,
O=C(CC1C[C@H](C(=O)N2CCCCC2)[C@@]2(CCc3ccccc3)c3[nH]c4ccccc4c3CCN2C1=O)NCc1ccco1 (stereo partly drawn),3.9,x,18.0,14.5,15.5,51.6*,18.2,
O=C(COc1cc2oc(=O)c3c(c2cc1Cl)CCC3)Nc1ccc(CN2CCOCC2)cc1,19.6,14.8,0.9,0.6,-4.9,52.5*,19.2,
CCNc1nc(C)c2cc(Br)c(=O)n(CC)c2n1,6.4,42.7,47.5,19.3,14.0,72.8*,44.0*,FLuc counter=46.0*
O=C(Nc1ccccc1)C(=O)Nc1ccccn1,-65.2,9.9,-38.0,9.3,x,-28.3,x,
C/C=C/c1ccc([C@@H]2[C@@H](CO)N3CCCCN(S(=O)(=O)c4cccs4)C[C@@H]23)cc1,x,x,x,x,-25.2,x,x,
COc1ccc(NC(=O)N2C[C@@H](O)COC[C@H]3O[C@@H](CC(=O)N4CCCCC4)CC[C@@H]32)cc1,x,x,x,x,2.3,x,x,
CCN1/C(=C/c2ccc3ccccc3[n+]2CCCS(=O)(=O)[O-])C=Cc2cc(C)ccc21,12.0,19.4,11.8,30.5,4.2,x,x,
C[C@@H]1CN([C@H](C)CO)C(=O)Cc2cc(NS(=O)(=O)c3cccs3)ccc2O[C@@H]1CN(C)S(=O)(=O)c1ccccc1,x,x,x,x,-13.6,x,x,
C[C@H]1CN([C@@H](C)CO)C(=O)c2cc(NS(=O)(=O)c3ccccc3)ccc2O[C@H]1CN(C)Cc1ccc(C(=O)Nc2ccccc2N)cc1,x,x,x,x,22.7,x,x,
COc1ccccc1-c1cn(CC[C@H]2CC[C@@H](NC(=O)NC(C)C)[C@H](CO)O2)nn1,x,x,x,x,1.6,x,x,
O=C(NNC(=O)C1CCN(S(=O)(=O)c2ccc(Cl)cc2)CC1)c1ccccc1O,6.4,37.1,87.0*,0.2,32.9,55.7*,59.1*,FLuc counter=45.8*
CC(C)c1ccc(N2C(=O)CC(Sc3nc4ccccc4o3)C2=O)cc1 (stereo not drawn),2.5,8.2,-15.8,x,-17.7,100.5*,28.7,
COc1ccc2cc3cc(C(=O)NCCN4CCN(c5ccccc5F)CC4)oc3nc2c1,15.2,-9.1,10.0,10.1,40.1,56.5*,14.1,
O=c1[nH]c(CSc2ccccn2)nc2c1cnn2-c1ccccc1,-27.6,-4.2,-17.6,-2.7,-6.7,-17.6,x,
CCOC(=O)c1cnc(SCC(=O)Nc2cc(C(F)(F)F)ccc2N2CCOCC2)nc1N,5.5,-0.1,1.9,3.7,x,54.5*,-4.0,
CO[C@@H]1CN(C)C(=O)c2cc(NS(=O)(=O)CC(F)(F)F)ccc2OC[C@H](C)N(C(=O)c2ccc3c(c2)OCO3)C[C@@H]1C,x,x,x,x,-13.7,x,x,
Cc1cc(C)cc(NC(=O)/C(C#N)=C/c2cn(CC(=O)NCc3ccco3)c3ccccc23)c1,35.0,39.6,73.2,101.3*,16.3,94.5*,28.3,
CC(C)(C)NC(=O)C[C@H]1C[C@H](C(=O)N2CCOCC2)[C@@]2(CCC3CCCC3)c3[nH]c4cc(-c5ccco5)ccc4c3CCN2C1=O,3.1,x,24.4,x,x,73.1*,-5.3,
SMILES,Gli-Sufu antag,CSC inhib,Shn3 3UTR inh,Beta apoptosis,PAX8 inh HTS,Mdm2-MdmX inh,Mdm2 MdmX conf,others
O=C(OCn1ncc(Cl)c(Cl)c1=O)c1ccc(F)cc1,x,x,x,102.2*,x,93.2*,100.2*,FLuc counter=50.4*
Cc1cccc(-c2cc3nc(C)cc(NCCCN(C)C)n3n2)c1,9.7,x,-12.6,x,x,64.7*,19.6,
NC(=O)c1ccc(NC(=O)C2CC2)cc1,-11.9,-16.5,-3.9,-3.4,9.0,7.9,x,
C[C@@H]1CCCCO[C@@H](CN(C)C(=O)Nc2cccc3ccccc23)[C@@H](C)CN([C@H](C)CO)C(=O)c2cc(NS(=O)(=O)c3cn(C)cn3)ccc2O1,x,x,x,x,4.4,x,x,
CCOC(=O)NC(C(Cl)(Cl)Cl)S(=O)(=O)c1ccccc1 (stereo not drawn),2.3,8.6,9.9,-11.3,-37.5,3.8,x,
O=[N+]([O-])c1ccccc1/C=C/C=N/Nc1ccc(S(=O)(=O)Nc2ccc(Cl)cc2)cc1[N+](=O)[O-],3.6,40.3,48.6,29.8,36.8,56.2*,12.0,
C[C@H]1CN([C@@H](C)CO)C(=O)c2cc(C#CC3CCCCC3)cnc2O[C@H]1CN(C)C(=O)Cc1ccccn1,x,x,x,x,8.5,x,x,
Cn1c(=O)cc(OCCCC(=O)NC2CCCC2)c2ccccc21,31.5,5.8,-49.7,-28.9,x,66.6*,47.6*,FLuc counter=85.7*
CCN1CCN(c2cc(C)c3cc(NC(=O)c4cncc(Br)c4)ccc3n2)CC1,2.8,-2.8,-13.0,-2.7,x,66.2*,27.1,
C[C@@H]1CN([C@H](C)CO)C(=O)Cc2cc(NC(=O)Nc3cccc4ccccc34)ccc2O[C@H]1CN(C)C(=O)Nc1ccc(F)cc1,x,x,x,x,3.3,x,x,
COc1ccc(NC(=O)Nc2cccc3c2O[C@H](CN(C)Cc2ccc(-c4ccccc4)cc2)[C@@H](C)CN([C@H](C)CO)C3=O)cc1,13.9,18.8,16.8,23.5,15.3,90.7*,63.0*,FLuc counter=31.0
C[C@H](CO)N1C[C@H](C)[C@@H](CN(C)S(=O)(=O)c2cn(C)cn2)OCCCC[C@H](C)Oc2ccc(NC(=O)c3ccccc3)cc2C1=O,x,x,x,x,3.5,x,x,
COC(=O)C(CC(=O)c1ccc(Cl)cc1)c1ccccc1 (stereo not drawn),-5.5,x,-14.2,x,-17.5,x,x,
Cc1cc(N/N=C/c2ccccc2O)nc(-c2ccccc2O)n1,36.3,54.3,2.1,69.3,2.8,72.1*,72.2*,FLuc counter=46.4*
COCCNC(=O)C[C@H]1C[C@@H]2c3cc(NC(=O)CC4CC4)ccc3O[C@@H]2[C@@H](CO)O1,x,x,x,x,-24.2,x,x,
CC(=O)NC[C@H]1[C@H](c2ccc(-c3cccnc3)cc2)[C@H](CO)N1C(=O)C1CCC1,x,x,x,x,-4.9,x,x,
CC1=[N+](C)c2ccc3ccccc3c2C1(C)C,69.9*,102.8*,82.7,98.5*,u,85.6*,69.2*,FLuc counter=28.2
COc1ccc2c(c1)C(=O)[C@H](O)[C@@H](c1ccc(OC)c(Br)c1)O2,10.0,108.3*,x,109.4*,-31.9,70.7*,-6.4,
Cc1ccc(C)c(N/C(N)=N/c2nc(C)cc(C)n2)c1,10.8,4.3,26.7,-7.6,x,32.0,x,
O=S(=O)(c1ccccc1OC(F)(F)F)N1CCN(c2ccnc3cc(Cl)ccc23)CC1,30.6,23.1,71.4,19.3,29.9,58.9*,27.9,
O=C(Nc1ccc(S(=O)(=O)N2CCOCC2)cc1)c1cc(-c2cc(Cl)ccc2O)n[nH]1,6.9,94.0*,40.3,46.1,76.5*,86.6*,79.3*,FLuc counter=39.3*
